For 14 compounds, growth results are on record in PubChem BioAssay (NCI).

This is part of a sample that, as a whole, favours compounds with a hit. Of some 83,000 tested, about 20% had one in any assay.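 Interpretation: 100, growth as untreated; towards 0, rising growth inhibition; 0, no net growth; 0 to -100, cell death. Compounds scoring below 10 were considered active.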 Values without a mark were called inactive. The source made the active and inactive calls.

For the test, the system named is KM12 colon. Description: NCI-60 one-dose screen, 48 h (100 = growth as untreated, 0 = no growth, -100 = all killed). Conditions: 10 µM unless noted.
With `Cc1ccc(NC(=S)/N=c2/n(-c3ccccc3)nc3n2CCN3C2=NCCN2)cc1`, the growth was 109%.

On to `COc1c(B(O)O)cccc1-c1nc2ccc3[nH]ncc3c2c2c1CCC2`, for which the growth was 51.3%.

For `O=C1Nc2ccccc2/C1=C/C(=O)c1ccc(N2CCCC2)cc1`, the growth was 15.1%.

Turning to `COc1cc(C(=O)/C=C/c2c(-c3ccc(F)cc3)nc3sccn23)cc(OC)c1OC`, the growth was -12.1% (active).

On to `COc1ccc(C2CC(c3cc(OC)c(OC)c(OC)c3)=NN2C(C)=O)cc1OCC(=O)Nc1nc2ccc(C(F)(F)F)cc2s1` (centres undefined), for which the growth was 64.5%.

Regarding `CN(C)c1cc(NN=C(c2ccc(O)cc2)c2ccc(O)cc2)c([N+](=O)[O-])cc1[N+](=O)[O-]`, the growth was 92%.

For the compound `CC[C@@](C)(NC(=O)[C@H](C)NC(=O)CCNC(=O)C(C)(C)NC(=O)[C@H](C)NC(=O)[C@@H]1CCCN1C(=O)[C@@](C)(CC)NC(=O)[C@H](Cc1ccccc1)NC(=O)C1CCCN1C(=O)C(C)(C)NC(=O)C1CCCN1C(=O)C(C)(C)NC(C)=O)C(=O)NCCC(=O)N[C@@H](CC(C)C)C(=O)NC(C)(C)C(=O)NCCC(=O)N[C@@H](CC(C)C)C(=O)NC(C)(C)C(=O)NC(C)(C)C(=O)N[C@@H](CC(C)C)C(=O)NCCC(=O)NCO` (some centres undefined), the growth was -94.8% (active).

`CCN(CCNc1ccc(C)c2sc3cc(Cl)ccc3c(=O)c12)CC(C)O` (centres undefined): the growth was 39.2%.

On to `CC1(C)CC[C@]23CC[C@]4(C)[C@H](CC[C@@H]5[C@@]6(C)C/C(=C/c7cccnc7)C(=O)C(C)(C)[C@@H]6CC[C@]54C)[C@H]2[C@H]1OC3=O`, for which the growth is 33.4% [100 µM].

For `Cc1ccc(-n2nc3n(/c2=N\C(=O)NS(=O)(=O)c2ccc(C)cc2)CCN3C2=NCCN2)cc1`, the growth is 105%.

`O=C1Nc2ccccc2/C1=C/C(=O)c1ccc(N2CCOCC2)cc1`: the growth was 105%.

`Nc1ccc(NC(=O)c2ccccc2)c2c1C(=O)c1ccccc1C2=O`: the growth is 96%.

In the case of `CN(C)CCOc1ccc(/C(=C(/CCCl)c2ccccc2)c2ccccc2)cc1`, the growth is -47.4% (active).

In the case of `CC[C@@H]1NC(=O)[C@@H]2CCCCN2C(=O)[C@@H]2CCCN2C(=O)[C@@H](NC(=O)[C@H](Cc2cc(F)cc(F)c2)NC(=O)Nc2ccc(C3CC3)cc2F)[C@H](C)OC(=O)[C@@H]2C[C@@H](C)CN2C1=O`, the growth is 17%.
